Bioassay records as filed in PubChem BioAssay.
FLuc inh: firefly luciferase inhibition; Potency, µM (series often up to 57.1 µM), hits mostly inhibitors; P08659; hit rate 2.2% among 72,000; purified firefly luciferase, luminescence, 8 min; also: nearly all actives have a fitted effect of over 40% in size
Target sequence (P08659 whole entry, looked up): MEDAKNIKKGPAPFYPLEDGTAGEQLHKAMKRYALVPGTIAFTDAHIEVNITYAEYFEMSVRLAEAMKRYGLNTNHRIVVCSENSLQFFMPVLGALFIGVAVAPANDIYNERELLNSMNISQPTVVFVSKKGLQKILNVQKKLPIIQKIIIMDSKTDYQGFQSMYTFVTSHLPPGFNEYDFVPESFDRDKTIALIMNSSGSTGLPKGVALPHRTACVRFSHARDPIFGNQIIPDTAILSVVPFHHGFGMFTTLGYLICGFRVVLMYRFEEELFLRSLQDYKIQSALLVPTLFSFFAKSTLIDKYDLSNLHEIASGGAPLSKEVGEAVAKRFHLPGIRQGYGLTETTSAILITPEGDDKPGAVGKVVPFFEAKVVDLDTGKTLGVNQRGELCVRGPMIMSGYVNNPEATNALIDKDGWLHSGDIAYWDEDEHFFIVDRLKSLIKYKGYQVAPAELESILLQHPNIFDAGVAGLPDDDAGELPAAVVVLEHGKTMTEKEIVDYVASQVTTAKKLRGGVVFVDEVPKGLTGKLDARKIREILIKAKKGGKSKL
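Inhibition of light generation by firefly luciferase from ATP and luciferin was profiled with concentration-response curves per sample, ATP held at 10 uM within the enzyme's linear range. Plates were read by luminescence after an 8-minute ambient incubation.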
PK Bst: pyruvate kinase (B. stearothermophilus) modulation; hit rate 1.2% among 51,000; Potency, µM; purified pyruvate kinase, luminescence ATP production; ribose 5-phosphate activator present at AC10; in the data active = potency below about 11 µM; inconclusive = mostly about 12 µM to 25 µM;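 the screen sought inhibitors and activators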
HBB splice mod: alters splicing of the hemoglobin beta chain | HBB splicing reporter cell assay, activation; EGFP reporter with mutant IVS2-654 intron; response scale: normalised to 500 nM splice-correcting PNA | Potency, µM (series often up to 46.1 µM), actives largely listed as activators | hit rate 0.06% among 65,000 | AID 925
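Compounds were applied for 2 days to HeLa EGFP-654 cells, 500/well in Optimem with 2% FCS. The reporter's EGFP is disrupted by mis-splicing of beta-globin intron IVS2-654. Readout: summed well GFP fluorescence from 488 nm laser scanning; reference was 500 nM antisense […] 654 PNA.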
GFP derepression: epigenetic GFP locus derepression in mouse cells | AID 597 | hit rate 0.09% among 68,000 | Potency, µM (series often up to 46.1 µM) | mouse C127i GFP locus derepression, cytometry, 30 h
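Read-out is the number of GFP-positive cells, scored as fluorescent objects 20 to 120 um wide, reflecting derepression of a silenced CMV-GFP reporter in murine C127i cells after 30 h compound exposure at 37 C.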
Ub-GFP proteasome: proteasome inhibitors stabilizing ubiquitin-GFP reporter; Ubiquitin-GFP reporter cells, proteasome inhibition, GFP fluorescence; response scale: untreated = 0%, 10 µM MG-132 = 100%; Potency, µM (series often up to 45.9 µM), actives largely listed as activators; 67,000 tested, under 10 active; AID 526; active = well fitted activation curve with a large enough effect, not every such curve was filed as active; inconclusive = small, poorly fitted or top-dose-only effect, or another doubt; inactive = no such curve, though single readings can be large or run the other way
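U2OS Ub(G76V)-GFP reporter; O/N plating, 0.5% FBS; cpd 46 uM–2.9 nM, 4 h, 37 °C; GFP+ cell count, 488/515 nm; norm. to basal vs 10 uM MG-132; CRC fit.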
Large screens that a line does not name were inactive. In the library only some 2.6% were active in any assay of this set; here they are far more common. Unless noted, calls follow the shape of the dose curve; as a rule, active = well fitted curve in the direction sought with a large enough effect; inconclusive = small, poorly fitted or top-dose-only effect, or another doubt; inactive = no such curve, though single readings can be large; an effect the other way counts as inactive or inconclusive.

O=C(Nc1ccc(F)cc1)c1cccc2c1C(=O)N(Cc1ccccn1)C2	PK Bst 11
O=C(O)CCC(=O)c1ccc2c(c1)OCCO2	none (no result: PK Bst, GFP derepression)
CCC(=O)Nc1ccc(NC(=O)c2ccccn2)cn1	FLuc inh 40µM (no result: PK Bst)
COc1ccc(/C=C/N(CCc2ccc(OC)c(OC)c2)C(=O)C(F)(F)F)cc1	none (no result: FLuc inh, PK Bst, GFP derepression, Ub-GFP proteasome)
COc1ccc(C(=O)Oc2ccc(/C=N/O)cc2)cc1	FLuc inh 13µM (no result: PK Bst)
CCN1CCN(Cc2ccc(NC(=O)Nc3ccccc3)cc2)CC1	FLuc inh 13µM (no result: PK Bst)
Cc1cc(NC(=O)C(C)C)ncc1NC(=O)c1cccc(F)c1	none (no result: HBB splice mod)
CC1(C)Oc2ccc(NC(=O)C3COc4ccccc4O3)cc2O1 (centres undefined)	FLuc inh 13µM, PK Bst inconclusive
COCCN1Cc2cccc(C(=O)Nc3ccc(C)c(C)c3)c2C1=O	FLuc inh 25µM (no result: PK Bst)
c1ccc(C2=NN[C@@H]3c4ccccc4-c4ccccc4N3C2)cc1	none (no result: PK Bst)
CCc1nnc(NC(=O)Nc2ccccc2OC)s1	none (no result: PK Bst)
CC(C)[C@@H]1[C@H]2CC[C@H](C2)[C@H]1N	none (no result: PK Bst)
COc1cccc(C(=O)NC2=NCCS2)c1	FLuc inh 16µM
O=C(COc1ccc(F)cc1)Nc1nccs1	FLuc inh 13µM (no result: PK Bst, GFP derepression)
O=C1CCC[C@H]2OC12[C@@H](O)CCc1ccccc1 (some centres undefined)	none (no result: PK Bst, GFP derepression, Ub-GFP proteasome)
C[C@@H]1/C=C\CC(=O)OC[C@H](C)C(=O)N[C@@H](Cc2ccccc2)C(=O)OC1	none (no result: PK Bst, GFP derepression, Ub-GFP proteasome)
COc1cc2ccccc2cc1C(=O)Nc1ccc(N2CCN(C)CC2)cc1	FLuc inh 10µM, PK Bst 11
C=C(C)C(=O)OCC(C)O (centres undefined)	none (no result: FLuc inh, PK Bst, GFP derepression, Ub-GFP proteasome)
CCOc1ccc(NC(=O)c2ccco2)cc1	FLuc inh 13µM
COC(=O)COc1cccc(-n2cnnn2)c1	none
Clc1ccccc1-c1ccc2ncnc(NC3CCNCC3)c2c1	none (no result: PK Bst)
CCOC(=O)c1cnc(SCC(=O)N2CCN(c3ccccc3)CC2)nc1N	none
COc1cc(=O)n(C)c2cc(N(C)C)ccc12	PK Bst 4.9
O=C(Nc1ccc(NC(=O)C2CC2)nc1)c1ccccn1	FLuc inh 20µM (no result: HBB splice mod)
COc1ccc(C(=O)Nc2cc(OC)cc(OC)c2)cc1	FLuc inh 4µM (no result: PK Bst)
COc1ccc2nc(NC(=O)c3cnccn3)sc2c1	FLuc inh 13µM
CCOC(=O)c1cnc(-n2nc(C)cc2C)nc1N(C)C	FLuc inh 13µM, PK Bst 11
O=C(Nc1ccccc1)N1CCCC2(CCN(S(=O)(=O)c3ccccc3)CC2)C1	none (no result: PK Bst)
CC(C)NC(=O)C1CCCN(c2nnc(-n3cccc3)s2)C1 (centres undefined)	none (no result: PK Bst)
CSc1nc(N)c2ncn([C@@H]3O[C@@H](COP(=O)(O)OP(=O)(O)OP(=O)(O)O)[C@@H](O)[C@H]3O)c2n1	none (no result: PK Bst)
CCc1nnc(NC(=O)c2ccc(OC)cc2OC)s1	FLuc inh 7.9µM (no result: PK Bst)
Cc1ccccc1-c1nccc(NCCN2CCOCC2)n1	none (no result: PK Bst)
O=C(Nc1cccc(NC(=O)c2cccs2)c1)c1ccco1	none
N#CC(C#N)=c1ccc2c(c1)NC1(CCCCC1)N=2	FLuc inh 7.9µM (no result: PK Bst)
COCCn1c(=O)cnc2cnc(N3CCN(C)CC3)nc21	none (no result: PK Bst)
O=C(Nc1ccc(NC(=O)C2CCCCC2)cn1)c1ccco1	FLuc inh 5µM (no result: HBB splice mod)
c1ccc2c(c1)CCN(c1nc3cc4c(cc3s1)OCO4)C2	FLuc inh 4µM, PK Bst 2.8
COc1ccc(CNc2cc(-c3cccc(NS(C)(=O)=O)c3)ncn2)c(OC)c1	none (no result: PK Bst)
CN(C)c1ccc(/C=N\NC(=O)c2cnc3ccccc3c2)cc1	none (no result: PK Bst)
O=c1[nH]c(SCc2c(Cl)c(Cl)c(Cl)c(Cl)c2Cl)nc(=S)[nH]1	none (no result: PK Bst)
CCCCOC(=O)Nc1nc2ccc(OC)cc2s1	none (no result: PK Bst)
O=C(Nc1cccnc1)c1ccccc1Oc1ccccc1	none
COc1cccc(C(=O)Nc2ccc(NC(=O)C3CC3)cn2)c1	FLuc inh 7.9µM (no result: PK Bst)
Cc1cccc([C@@H]2CN(C)CCc3c2cc(O)c(O)c3Cl)c1	none (no result: PK Bst)
C/C(=N\[N+](C)(C)C)c1ccc(C)c(C)c1	none (no result: PK Bst)
O=C(CN1C(=O)c2cccc3cccc1c23)Nc1cccnc1	PK Bst 10
COc1cc2cc(C(=O)Nc3ccccc3)c(N)nc2cc1OC	FLuc inh 10µM
COc1ccc(COC(=O)N/N=C2/C[C@@H](O)[C@@H](O)[C@@H]3[C@@H]4C(=O)N(C(C)(C)C)C(=O)[C@H]4CC[C@@H]23)cc1	none (no result: PK Bst, GFP derepression, Ub-GFP proteasome)
